The text below walks through data of PubChem BioAssay (NCI).

What all share (assay): NCI-60 one-dose screen, 48 h (100 = growth as untreated, 0 = no growth, -100 = all killed)
Common to all, as to settings: 10 µM

The test system of assay [1] is SR leukemia.
For assay [2], the system named is RPMI-8226 leukemia.
Assay [3] concerns OVCAR-8 ovarian.
Assay [4] deals with OVCAR-5 ovarian.
In assay [5] the test system is OVCAR-4 ovarian.
For assay [6], the system named is SK-OV-3 ovarian.
For assay [7], the system named is IGROV1 ovarian.
Assay [8] has as its system OVCAR-3 ovarian.
Assay [9] has as its system HS 578T breast.
Assay [10] relates to NCI/ADR-RES ovarian.
Assay [11] deals with T-47D breast.
The test system of assay [12] is BT-549 breast.
For assay [13], the system named is MDA-MB-435 melanoma.
The test system of assay [14] is SW-620 colon.
Assay [15] concerns MCF7 breast.
Assay [16] relates to HCT-116 colon.
Assay [17] deals with HCC-2998 colon.
Assay [18] relates to KM12 colon.

This is part of a sample that, as a whole, favours compounds with a hit. Of some 83,000 tested, about 20% had one in any assay.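 Step 1: grow cells in 96-well plates. Step 2: add test compound at a single concentration. Step 3: incubate 48 h. Step 4: record percent growth.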 A number with no mark means an inactive call. Active and inactive are the calls of the source. How the source made its calls: active means growth percent below 10; inactive means the rest.

Consider `Nc1c(CNCc2nnn(Cc3ccccc3)c2N)nnn1Cc1ccccc1`, for which the growth in assay [1] was 90%; in assay [2], 94.7%; in assay [3], 99.8%; in assay [4], 95.5%; in assay [5] it was 92.1%; in assay [6], 114%. The growth in assay [7] was 102%; in assay [8], 107%; in [9], 99%; in [10], 97.2%; in [11], 101%; in assay [12] it was 105%. The growth in assay [13] was 107%; in [14] it was 95.9%; in assay [15] it was 101%; in assay [16], 103%; in assay [17], 98.7%; in assay [18], 98.3%.

As to `O=[N+]([O-])c1ccc(S(=O)(=O)OCCCCOS(=O)(=O)c2ccc([N+](=O)[O-])cc2)cc1`, the growth in [1] is 100%; in [2] it was 106%; in assay [3] it was 108%; in assay [4] it was 103%; in [5], 108%; in assay [6] it was 115%. Besides, the growth was 115% in [7]; 105% in assay [8]; 105% in assay [9]; 98.9% in [10]; 100% in assay [11]; 106% in [12]. In addition, the growth in [13] is 95.1%; in [14] it was 102%; in assay [15] it was 95.9%; in assay [16], 108%; in assay [17], 100%; in assay [18], 107%.

As for `COc1ccc(C2C=C(c3ccc(Cl)c(Cl)c3)N=C3SC(C)=CN32)cc1` (centres undefined), the growth in assay [1] was 9.84% (active); in assay [2], 18%; in assay [3], 94%; in assay [4] it was 102%; in assay [5], 91.3%; in assay [6] it was 109%. Also, the growth is 86.8% in assay [7]; 95.5% in [8]; 105% in assay [9]; 107% in [10]; 68.3% in assay [11]; 89.9% in assay [12]. The growth was 90.6% in assay [13]; 91.4% in assay [14]; 47.1% in [15]; 14.4% in [16]; 108% in assay [17]; 81.6% in assay [18].

Turning to `CCC(O)c1ccc(Br)cc1NC(=O)c1cccc(Cl)c1` (centres undefined), the growth in assay [1] is 8.25% (active); in assay [2], 18.2%; in assay [3] it was 13.9%; in assay [4] it was 50.4%; in assay [5], 24.9%; in assay [6] it was 34%. In addition, the growth in [7] was 10.4%; in [8], 33.8%; in assay [9] it was 51%; in [10], 5.46% (active); in assay [11], 20.8%; in assay [12], 42.7%. The growth in assay [13] is 16.9%; in assay [14] it was 13.8%; in [15], 14.4%; in assay [16] it was 20.7%; in assay [17], 19.1%; in [18] it was 26.3%.

In the case of `CCN(CC)c1ccc(/C=C/C2=[N+](C)c3ccccc3C2(C)C)c(C)c1`, the growth in [1] is -14.6% (active); in assay [2], -25.7% (active); in [3], 8.1% (active); in assay [4], 30.6%; in assay [5], 18.4%; in [6], -6.99% (active). The growth in assay [7] was 31.8%; in [8], 8.86% (active); in assay [9], 41.8%; in assay [10], 33.4%; in assay [11], -0.932% (active); in assay [12], -13.2% (active). The growth was -13.7% (active) in [13]; 18.7% in [14]; 3.87% (active) in assay [15]; 5.94% (active) in assay [16]; 23.3% in [17]; -34.7% (active) in assay [18].

Take `COc1cc(-c2nc3ccccc3[nH]2)ccc1OCc1nnc(-c2ccc(Br)cc2)o1`: the growth is -25.7% (active) in [1]; 51.5% in assay [2]; 75.7% in assay [3]; 109% in [4]; 85.1% in assay [5]; 108% in assay [6]. The growth was 87.4% in [7]; 110% in assay [8]; 78.4% in assay [9]; 92.5% in [10]; 68.4% in assay [11]; 98.4% in assay [12]. Moreover, the growth was 81% in [13]; 102% in assay [14]; 53.6% in assay [15]; 59.9% in assay [16]; 102% in [17]; 69.2% in assay [18].

For `FC(F)(F)c1ccc(-c2ncc(-c3ccc(C(F)(F)F)cc3)c(NCc3cc(C(F)(F)F)cc(C(F)(F)F)c3)n2)cc1`, the growth in [1] is 83.7%; in [2] it was 53%; in [3] it was 44.5%; in [4], 79.4%; in assay [5], 81.3%; in [6], 82.4%. Further, the growth in assay [7] is 65.6%; in assay [8], 31.9%; in assay [9], 71.9%; in assay [10] it was 68.5%; in assay [11], 28.1%; in assay [12], 79.4%. Further, the growth in assay [13] was 68.3%; in assay [14], 59.7%; in assay [15], 54.9%; in assay [16] it was 24.4%; in assay [17], 77.2%; in [18], 44.7%.

`CS(=O)(=O)Nc1ccc(OCc2nnc(-c3ccc(Cl)cc3)o2)c(F)c1`: the growth was 81.2% in assay [1]; 87.9% in [2]; 98.1% in assay [3]; 99.5% in assay [4]; 82.1% in [5]; 88.8% in assay [6]. Besides, the growth was 104% in assay [7]; 107% in [8]; 98.1% in assay [9]; 96.9% in assay [10]; 63.1% in assay [11]; 89.4% in assay [12]. Moreover, the growth in assay [13] is 104%; in [14], 108%; in assay [15] it was 81.7%; in [16], 86.9%; in [17], 101%; in assay [18], 98.6%.
